Assay results as given in the supplement of paper PMC11732987, “Enantioselective OTUD7B fragment discovery through chemoproteomics screening and high-throughput optimisation” (Communications Chemistry, 2025).

Columns and labels:
Assay in all cases: log2 ratio of Biotin-Ahx-Ub-VS probe labelling (fragment/DMSO); higher = less target engagement (more negative = stronger competition), active = hit call of the paper (q ≤ 0.05, log2 ratio ≤ -1)
Conditions in all cases: compound concentration: 200 uM; treatment time: 3 h
USP19 = target: T1, USP19 (UniProt O94966)
T1 sequence (whole entry): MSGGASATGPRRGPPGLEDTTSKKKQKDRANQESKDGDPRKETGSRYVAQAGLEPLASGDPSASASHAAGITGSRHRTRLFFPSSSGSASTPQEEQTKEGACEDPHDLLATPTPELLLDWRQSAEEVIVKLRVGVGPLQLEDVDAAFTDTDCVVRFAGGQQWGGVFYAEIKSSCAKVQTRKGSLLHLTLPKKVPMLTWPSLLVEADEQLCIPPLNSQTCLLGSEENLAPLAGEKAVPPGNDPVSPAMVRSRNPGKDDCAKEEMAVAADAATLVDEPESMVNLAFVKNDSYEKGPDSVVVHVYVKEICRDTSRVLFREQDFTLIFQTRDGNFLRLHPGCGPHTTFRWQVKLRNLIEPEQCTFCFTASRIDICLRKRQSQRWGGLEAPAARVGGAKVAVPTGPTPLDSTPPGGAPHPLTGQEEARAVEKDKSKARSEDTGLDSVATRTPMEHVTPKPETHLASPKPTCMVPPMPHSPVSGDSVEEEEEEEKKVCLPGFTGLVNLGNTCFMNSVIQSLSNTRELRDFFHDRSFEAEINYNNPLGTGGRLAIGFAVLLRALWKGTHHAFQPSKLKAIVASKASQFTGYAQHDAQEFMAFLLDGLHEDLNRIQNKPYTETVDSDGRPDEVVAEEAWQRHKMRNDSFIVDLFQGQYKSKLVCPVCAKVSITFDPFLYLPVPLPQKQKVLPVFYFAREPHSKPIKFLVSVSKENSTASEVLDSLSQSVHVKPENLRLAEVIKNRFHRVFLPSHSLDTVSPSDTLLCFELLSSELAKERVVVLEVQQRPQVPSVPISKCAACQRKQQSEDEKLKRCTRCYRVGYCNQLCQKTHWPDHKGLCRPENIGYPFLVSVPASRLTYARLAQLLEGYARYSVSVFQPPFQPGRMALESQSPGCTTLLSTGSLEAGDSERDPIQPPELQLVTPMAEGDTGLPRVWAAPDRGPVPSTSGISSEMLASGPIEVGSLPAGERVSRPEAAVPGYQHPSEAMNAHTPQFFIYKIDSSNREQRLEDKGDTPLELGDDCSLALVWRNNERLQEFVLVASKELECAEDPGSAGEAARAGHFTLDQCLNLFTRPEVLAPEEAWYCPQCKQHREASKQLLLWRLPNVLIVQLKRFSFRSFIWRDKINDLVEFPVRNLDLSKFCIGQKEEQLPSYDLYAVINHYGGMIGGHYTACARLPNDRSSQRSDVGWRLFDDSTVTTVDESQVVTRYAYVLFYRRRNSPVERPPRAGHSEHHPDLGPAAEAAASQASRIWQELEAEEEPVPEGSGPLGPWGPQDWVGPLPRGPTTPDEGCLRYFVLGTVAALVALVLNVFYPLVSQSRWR
Procedure, shortened: (§1)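 HEK293T lysate (495 µg per sample, in Tris/CHAPS/IGEPAL buffer with protease inhibitors) was exposed in triplicate for 3 h to fragment at 200 µM or to vehicle, then to Biotin-Ahx-Ub-VS at 0.5 µM final for 1 h. Labelled DUBs were enriched on NeutrAvidin, digested with LysC and trypsin, and analysed by diaPASEF LC-MS/MS. Spectronaut label-free quantities were normalised to the global median, and values are average log2 ratios of fragment over vehicle from an unpaired t-test. Only proteins with ≥2 unique peptides were used.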

USP22 = target: T2, USP22 (UniProt Q9UPT9)
T2 sequence (whole entry): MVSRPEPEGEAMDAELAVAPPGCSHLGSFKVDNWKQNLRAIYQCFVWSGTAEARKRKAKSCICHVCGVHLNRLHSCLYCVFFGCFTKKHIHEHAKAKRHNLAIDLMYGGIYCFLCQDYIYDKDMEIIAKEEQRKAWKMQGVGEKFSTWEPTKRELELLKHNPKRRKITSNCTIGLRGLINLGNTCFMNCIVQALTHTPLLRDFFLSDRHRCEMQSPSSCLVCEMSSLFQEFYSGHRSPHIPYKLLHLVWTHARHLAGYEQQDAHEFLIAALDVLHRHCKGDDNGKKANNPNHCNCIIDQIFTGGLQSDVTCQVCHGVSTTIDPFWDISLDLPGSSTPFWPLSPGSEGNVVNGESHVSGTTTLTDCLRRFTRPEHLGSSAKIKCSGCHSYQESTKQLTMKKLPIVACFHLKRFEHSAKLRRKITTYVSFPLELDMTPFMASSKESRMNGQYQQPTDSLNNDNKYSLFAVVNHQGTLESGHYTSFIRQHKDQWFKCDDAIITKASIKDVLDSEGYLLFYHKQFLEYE
Procedure, shortened: as §1

USP24 = USP24 (UniProt Q9UPU5)
Procedure, shortened: as §1

USP25 = target: T3, USP25 (UniProt Q9UHP3)
T3 sequence (whole entry): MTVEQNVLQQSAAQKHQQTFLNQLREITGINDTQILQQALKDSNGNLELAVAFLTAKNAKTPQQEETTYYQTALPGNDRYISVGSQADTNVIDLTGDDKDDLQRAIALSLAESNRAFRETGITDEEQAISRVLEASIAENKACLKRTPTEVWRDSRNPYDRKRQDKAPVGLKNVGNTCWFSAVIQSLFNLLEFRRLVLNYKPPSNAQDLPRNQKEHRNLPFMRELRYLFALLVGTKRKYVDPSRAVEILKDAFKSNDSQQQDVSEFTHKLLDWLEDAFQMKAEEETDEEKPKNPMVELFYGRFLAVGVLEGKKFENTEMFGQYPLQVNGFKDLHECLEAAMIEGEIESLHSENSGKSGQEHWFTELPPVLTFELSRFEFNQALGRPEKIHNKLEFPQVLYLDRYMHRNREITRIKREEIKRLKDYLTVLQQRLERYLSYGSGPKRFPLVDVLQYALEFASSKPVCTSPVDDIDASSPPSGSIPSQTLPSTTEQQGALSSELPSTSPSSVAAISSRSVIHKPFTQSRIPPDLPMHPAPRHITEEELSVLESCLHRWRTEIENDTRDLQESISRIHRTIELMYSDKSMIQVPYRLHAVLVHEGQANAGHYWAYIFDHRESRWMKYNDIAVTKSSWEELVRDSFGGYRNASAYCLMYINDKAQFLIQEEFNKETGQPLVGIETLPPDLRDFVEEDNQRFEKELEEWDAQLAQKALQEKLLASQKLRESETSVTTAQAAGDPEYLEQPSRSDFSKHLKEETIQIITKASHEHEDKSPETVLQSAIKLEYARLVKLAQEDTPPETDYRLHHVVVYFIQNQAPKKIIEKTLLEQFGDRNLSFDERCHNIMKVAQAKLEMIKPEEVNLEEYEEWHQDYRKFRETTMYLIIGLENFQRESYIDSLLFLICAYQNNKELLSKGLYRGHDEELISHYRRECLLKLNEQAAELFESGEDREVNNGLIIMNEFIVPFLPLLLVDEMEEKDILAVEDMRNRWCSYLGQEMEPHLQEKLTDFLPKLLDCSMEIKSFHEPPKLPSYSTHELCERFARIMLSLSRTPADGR
Procedure, shortened: as §1

USP28 = target: T4, USP28 (UniProt Q96RU2)
T4 sequence (whole entry): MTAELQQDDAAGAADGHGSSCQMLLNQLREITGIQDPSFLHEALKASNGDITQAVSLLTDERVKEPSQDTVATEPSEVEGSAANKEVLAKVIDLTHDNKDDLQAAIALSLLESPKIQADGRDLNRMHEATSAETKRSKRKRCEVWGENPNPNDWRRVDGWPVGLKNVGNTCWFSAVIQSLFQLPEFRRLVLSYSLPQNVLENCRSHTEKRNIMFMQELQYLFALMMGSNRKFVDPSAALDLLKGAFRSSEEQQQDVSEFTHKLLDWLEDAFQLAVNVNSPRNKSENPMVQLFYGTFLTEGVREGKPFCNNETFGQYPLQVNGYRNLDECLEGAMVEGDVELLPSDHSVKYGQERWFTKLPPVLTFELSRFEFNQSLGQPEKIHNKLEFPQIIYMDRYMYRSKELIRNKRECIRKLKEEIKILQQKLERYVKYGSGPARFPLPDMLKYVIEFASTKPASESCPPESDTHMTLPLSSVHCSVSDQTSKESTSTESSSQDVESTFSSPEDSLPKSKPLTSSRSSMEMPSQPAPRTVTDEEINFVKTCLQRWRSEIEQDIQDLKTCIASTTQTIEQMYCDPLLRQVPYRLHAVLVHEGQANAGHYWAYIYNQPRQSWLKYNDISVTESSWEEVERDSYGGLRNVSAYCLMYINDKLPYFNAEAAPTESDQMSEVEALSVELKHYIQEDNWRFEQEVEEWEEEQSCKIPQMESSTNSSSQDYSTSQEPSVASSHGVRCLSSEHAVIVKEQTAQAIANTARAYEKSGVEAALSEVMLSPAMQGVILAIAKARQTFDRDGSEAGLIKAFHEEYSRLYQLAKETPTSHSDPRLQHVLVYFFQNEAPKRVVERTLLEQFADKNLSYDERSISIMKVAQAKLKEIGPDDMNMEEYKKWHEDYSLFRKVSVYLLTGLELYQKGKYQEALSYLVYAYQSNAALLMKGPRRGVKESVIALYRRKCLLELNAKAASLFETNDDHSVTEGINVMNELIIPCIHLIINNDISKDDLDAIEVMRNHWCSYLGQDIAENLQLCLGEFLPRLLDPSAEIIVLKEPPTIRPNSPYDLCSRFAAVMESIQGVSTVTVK
Procedure, shortened: as §1

Measured: log2 ratio of Biotin-Ahx-Ub-VS probe labelling

Chain of USP24 (Q9UPU5 whole entry): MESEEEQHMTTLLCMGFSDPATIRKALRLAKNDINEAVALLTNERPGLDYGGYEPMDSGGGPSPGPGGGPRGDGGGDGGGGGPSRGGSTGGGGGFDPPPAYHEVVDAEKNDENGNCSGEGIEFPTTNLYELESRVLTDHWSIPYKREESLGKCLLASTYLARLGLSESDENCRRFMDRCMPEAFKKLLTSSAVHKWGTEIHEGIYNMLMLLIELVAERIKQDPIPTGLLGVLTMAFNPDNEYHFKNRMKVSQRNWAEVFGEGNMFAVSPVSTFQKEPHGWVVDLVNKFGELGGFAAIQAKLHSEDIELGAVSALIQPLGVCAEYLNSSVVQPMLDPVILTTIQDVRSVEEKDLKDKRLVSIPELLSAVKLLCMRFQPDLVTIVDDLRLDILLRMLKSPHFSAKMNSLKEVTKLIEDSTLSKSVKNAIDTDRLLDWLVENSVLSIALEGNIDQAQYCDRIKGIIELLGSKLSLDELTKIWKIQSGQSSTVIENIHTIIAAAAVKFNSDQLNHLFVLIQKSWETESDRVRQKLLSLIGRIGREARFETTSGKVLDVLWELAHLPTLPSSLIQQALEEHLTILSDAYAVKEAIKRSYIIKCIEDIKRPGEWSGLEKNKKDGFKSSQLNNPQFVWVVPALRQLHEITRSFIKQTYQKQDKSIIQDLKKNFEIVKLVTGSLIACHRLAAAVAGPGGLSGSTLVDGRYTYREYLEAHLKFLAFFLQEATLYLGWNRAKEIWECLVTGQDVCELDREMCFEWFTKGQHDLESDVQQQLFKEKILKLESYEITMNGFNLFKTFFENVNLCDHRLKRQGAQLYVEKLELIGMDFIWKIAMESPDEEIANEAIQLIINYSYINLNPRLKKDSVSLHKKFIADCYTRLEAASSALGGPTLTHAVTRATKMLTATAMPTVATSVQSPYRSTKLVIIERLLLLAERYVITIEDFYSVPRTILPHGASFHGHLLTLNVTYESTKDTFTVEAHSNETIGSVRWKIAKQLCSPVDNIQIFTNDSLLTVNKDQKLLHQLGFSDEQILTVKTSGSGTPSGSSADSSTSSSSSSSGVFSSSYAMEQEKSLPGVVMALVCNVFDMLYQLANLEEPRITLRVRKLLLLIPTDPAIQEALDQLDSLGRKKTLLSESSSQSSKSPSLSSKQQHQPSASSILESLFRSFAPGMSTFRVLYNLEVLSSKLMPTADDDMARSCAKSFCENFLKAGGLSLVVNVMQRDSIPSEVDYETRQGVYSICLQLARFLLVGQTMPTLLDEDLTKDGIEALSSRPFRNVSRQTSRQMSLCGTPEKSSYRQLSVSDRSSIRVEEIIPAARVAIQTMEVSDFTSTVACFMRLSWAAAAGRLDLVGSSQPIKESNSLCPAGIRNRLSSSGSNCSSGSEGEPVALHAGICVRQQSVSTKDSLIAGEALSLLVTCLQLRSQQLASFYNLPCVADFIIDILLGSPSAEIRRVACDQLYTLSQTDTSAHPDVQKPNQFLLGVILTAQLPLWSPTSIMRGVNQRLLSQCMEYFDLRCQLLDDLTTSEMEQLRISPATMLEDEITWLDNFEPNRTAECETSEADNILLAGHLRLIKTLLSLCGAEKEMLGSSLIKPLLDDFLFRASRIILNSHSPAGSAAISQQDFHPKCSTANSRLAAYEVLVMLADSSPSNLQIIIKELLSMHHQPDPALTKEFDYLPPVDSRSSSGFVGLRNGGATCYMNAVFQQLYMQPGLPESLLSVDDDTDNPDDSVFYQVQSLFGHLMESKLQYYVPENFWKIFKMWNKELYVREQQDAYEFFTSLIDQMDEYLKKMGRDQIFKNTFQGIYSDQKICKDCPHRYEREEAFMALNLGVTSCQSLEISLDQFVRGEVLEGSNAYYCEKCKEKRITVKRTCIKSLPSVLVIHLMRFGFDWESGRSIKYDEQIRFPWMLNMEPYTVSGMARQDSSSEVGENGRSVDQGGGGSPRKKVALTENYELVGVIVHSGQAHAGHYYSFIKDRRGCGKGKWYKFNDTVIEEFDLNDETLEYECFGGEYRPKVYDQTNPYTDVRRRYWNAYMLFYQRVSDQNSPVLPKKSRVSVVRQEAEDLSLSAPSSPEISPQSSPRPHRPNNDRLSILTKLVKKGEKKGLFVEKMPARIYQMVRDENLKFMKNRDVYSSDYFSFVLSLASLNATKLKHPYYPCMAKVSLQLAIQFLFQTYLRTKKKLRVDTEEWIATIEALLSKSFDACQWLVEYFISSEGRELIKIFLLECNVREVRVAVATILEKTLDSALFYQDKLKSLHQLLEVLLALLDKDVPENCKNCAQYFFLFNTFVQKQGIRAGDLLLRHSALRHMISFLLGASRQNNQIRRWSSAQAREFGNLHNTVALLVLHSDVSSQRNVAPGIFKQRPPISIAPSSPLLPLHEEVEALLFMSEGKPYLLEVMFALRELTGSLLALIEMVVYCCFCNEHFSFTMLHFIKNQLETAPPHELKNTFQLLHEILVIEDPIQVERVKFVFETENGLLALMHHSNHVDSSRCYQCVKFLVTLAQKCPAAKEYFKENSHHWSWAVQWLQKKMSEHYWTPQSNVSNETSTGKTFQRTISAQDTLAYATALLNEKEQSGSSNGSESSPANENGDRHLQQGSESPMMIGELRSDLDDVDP

CN(C)S(=O)(=O)c1ccccc1CNC(=O)CCl
inactive: USP19 0.0268 | USP22 -0.12 | USP24 -0.108 | USP25 -0.258 | USP28 -0.239
